Screening data as filed in PubChem BioAssay.
Hits are enriched below; roughly 32% of the tested compounds scored in any of these assays.
CYP2C9 activ = human CYP2C9 activators, primary screen, biochemical, luminescence; 96,000 compounds, 1.4% hits; Cytochrome P450 2C9 (Homo sapiens), P11712; activation factor at 5 µM; recombinant CYP2C9, luciferin-H conversion; active compounds read high; factor 1 = untreated enzyme, 0 = blocked;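 active = activation factor of 2 or more for CYP2C9 at a 5 µM dose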;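 note: 0 = sulfaphenazole-blocked wells and 1 = vehicle-only wells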
Target sequence (P11712 whole entry, looked up): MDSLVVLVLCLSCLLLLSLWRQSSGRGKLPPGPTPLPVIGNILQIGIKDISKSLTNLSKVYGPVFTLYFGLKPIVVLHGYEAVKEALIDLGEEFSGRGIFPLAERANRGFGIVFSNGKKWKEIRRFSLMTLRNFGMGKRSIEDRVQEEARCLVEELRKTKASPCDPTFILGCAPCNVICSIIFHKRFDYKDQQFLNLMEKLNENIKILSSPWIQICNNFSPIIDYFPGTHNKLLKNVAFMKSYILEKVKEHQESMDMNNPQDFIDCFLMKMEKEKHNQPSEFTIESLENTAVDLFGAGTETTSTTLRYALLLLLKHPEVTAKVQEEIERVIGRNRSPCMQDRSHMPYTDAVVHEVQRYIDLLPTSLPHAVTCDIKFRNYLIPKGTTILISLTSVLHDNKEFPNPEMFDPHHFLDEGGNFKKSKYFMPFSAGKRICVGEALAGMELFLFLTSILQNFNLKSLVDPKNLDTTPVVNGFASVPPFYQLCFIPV
CYP2C19 inhib = blockers of cytochrome P450 2C19 activity – biochemical, luminescence, ADME assay, primary screen. P33261. CYP2C19 Supersomes, luciferin-H EGE luminescence, 30 min. inhibition, % at 5 µM. 96,000 compounds, 21% hits. AID 778, 2007;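 active = CYP2C19 inhibition above a set limit at 5 µM in the primary screen, cut at about 50% in these data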;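 note: plate controls were negative control wells for no effect and 2.5 mM tranylcypromine positive control for full effect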
PostGolgi yeast = phenotypic screen on post-Golgi transport, primary screen; post-Golgi transport phenotypic cell assay; inhibition, % at 10 µM; 98,000 compounds, 0.9% hits; AID 739, 2007;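 note: yeast cells grown in 1536-well plates; yeast grown about 18 h at 30C before absorbance read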
CYP2C9 inh = blockers of cytochrome P450 2C9 activity – biochemical, luminescence, ADME assay, primary screen | AID 777, 2007 | 96,000 compounds, 20% hits | CYP2C9 Supersomes, luciferin-H conversion | inhibition, % at 5 µM | P11712;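 active = blocking of liver enzyme CYP2C9 beyond about 50% at 5 µM, limit read from the data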
PostGolgi ctrl = growth inhibition of yeast control strain, primary screen, counter-screen for post-Golgi transport modulator project; efflux-deficient yeast background strain, growth absorbance A615, 16 h; inhibition, % at 10 µM; 98,000 compounds, 5% hits; AID 738, 2007
CYP2C19 activ = human CYP2C19 activators, primary screen, biochemical, luminescence | Cytochrome P450 2C19 (Homo sapiens), P33261 | recombinant CYP2C19, luciferin-H EGE luminescence; active compounds read high; 0 = fully inhibited enzyme, 1 = untreated enzyme | activation factor at 5 µM | 96,000 tested, under 10 active;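 active = activation factor of at least 2 at 5 µM in the primary screen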;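 note: 0 = wells with 2.5 mM tranylcypromine and 1 = vehicle-only wells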
* marks the source's active call; other numbers are inactive results; nt = no result given. Cut-off read from the data, not from the text of the source, unless noted: active = inhibition above about 30%; inactive = the rest.

SMILES | CYP2C9 activ | CYP2C19 inhib | PostGolgi yeast | CYP2C9 inh | PostGolgi ctrl | CYP2C19 activ
CCC(C)NC(=O)CCS(=O)(=O)c1ccc(Br)s1 (centres undefined) | 0.9 | 24 | 7 | 10 | 3 | 0.8
CCOc1ccccc1OCCn1ncc2ccc(OC)c(OC)c2c1=O | 1.2 | 58* | -2 | -24 | 5 | 0.4
CC(C)OCCCNC(=O)C(=O)NCCCOC(C)C | 1.1 | -9 | -1 | -12 | -6 | 1.1
N#CCCn1cc(C(CC(=O)c2ccc(Br)cc2)C(=O)O)c2ccccc21 (centres undefined) | 0.4 | 29 | 1 | 58* | -8 | 0.7
CCN1C(=O)CC(C(=O)Nc2ccc(F)cc2)SC1=Nc1ccc2c(c1)OCO2 (centres undefined) | 0.7 | -5 | 2 | 34 | 26 | 1.1
COc1cccc(C(=O)NCC(c2cccnc2)N2CCN(c3ccccc3OC)CC2)c1 (centres undefined) | nt | nt | 1 | nt | -11 | nt
CCn1c(SCC(=O)Nc2nc3c(s2)CCCC3)nc2c1c(=O)n(C)c(=O)n2C | 1 | 15 | nt | -2 | nt | 0.9
Cc1c(CN(C)C)c2c(n1Cc1ccccc1)C(=O)c1ccc(Br)cc1-2 | 0.4 | 79* | 5 | 63* | 14 | 0.2
Cc1cc(C)c(C(=O)c2ccc(C(=O)N(C(C)C)C(C)C)cc2)c(C)c1 | 0.2 | 86* | -1 | 82* | 14 | 0.1
COc1ccc(C2=Nn3c(nnc3-c3ccco3)SC2)cc1 | 0.4 | 56* | 21 | 64* | 45* | 0.4
CS(=O)(=O)N(CC(=O)NCc1ccco1)c1ccc(Cl)c(C(F)(F)F)c1 | 1.3 | 24 | -6 | -28 | 0 | 0.8
O=C(CCCN1C(=O)c2cccnc2C1=O)N1CC(=O)N(CCc2ccccc2)C(=O)C1 | 0.9 | 24 | 7 | 13 | -1 | 0.8
Cc1ccc(S(=O)(=O)C(CCC(=O)N2CCOCC2)S(=O)(=O)c2ccc(C)cc2)cc1 | 0.8 | 13 | 9 | 20 | 3 | 0.9
COc1ccc(-c2nnc(SCC(=O)Nc3cc(C)on3)n2C)cc1OC | 1 | 5 | 0 | -1 | -2 | 1
Cc1ccc(-c2c3c([nH]c(=S)c2C#N)CCCC3)o1 | 0.8 | 31 | -11 | 24 | 8 | 0.7
CCN1CCN(S(=O)(=O)c2ccc3ccccc3c2)CC1 | 2* | 71* | -1 | -102 | 6 | 0.3
O=C(Nc1ccc(Nc2ccccc2)cc1)N1CCOCC1 | 0.9 | -22 | 18 | 9 | 4 | 1.2
Nc1cc(N)nc(SCC(=O)N2CCCCC2)n1 | 0.5 | 14 | -3 | 52* | 12 | 0.9
COc1ccc(Cn2c(SC)nc3ccccc32)cc1[N+](=O)[O-] | 0.7 | 22 | -2 | 28 | 11 | 0.8
CCOc1ccc(NC(C)c2cc(Cl)ccc2O)cc1 (centres undefined) | 0.2 | 62* | -5 | 79* | 23 | 0.4
CCCCn1c(-c2csc3c2CCCC3)n[nH]c1=S | 0.1 | 70* | 5 | 89* | 19 | 0.3
C/C(N)=C(/C#N)C(=O)COC(=O)c1cc(S(=O)(=O)N2CCCCC2)ccc1C | 0.8 | 51* | 11 | 20 | 9 | 0.5
CCOC(=O)C1CCN(C(=O)c2cc3c(-c4ccc(OC)c(OC)c4)nn(C)c3s2)CC1 | 0.1 | 92* | 13 | 95* | 19 | 0.1
O=C(CSc1nc2ccccc2[nH]1)Nc1ccc(F)cc1 | 0.2 | 94* | 0 | 84* | 2 | 0.1
O=C(COc1ccc(Cl)cc1)Nc1ccccc1N1CCOCC1 | 1.2 | 26 | 6 | -19 | 10 | 0.7
SMILES | CYP2C9 activ | CYP2C19 inhib | PostGolgi yeast | CYP2C9 inh | PostGolgi ctrl | CYP2C19 activ
COC(=O)[C@H](CCSC)NC(=O)Nc1cc(C)ccc1C | 1 | 3 | 1 | 0 | 9 | 1
COc1ccccc1CNS(=O)(=O)c1c(C)[nH]c(=O)[nH]c1=O | 1.1 | 15 | -11 | -12 | -1 | 0.8
CCOc1ccc(NC(=O)CC2C(=O)N(c3ccccc3)C(=O)N2Cc2ccccn2)cc1 (centres undefined) | 0.8 | 33 | 18 | 24 | 8 | 0.7
Cn1c(=O)c2c(nc(N3CCN(c4ccccn4)CC3)n2Cc2ccccc2Cl)n(C)c1=O | 0.6 | 35 | -1 | 45 | 33* | 0.6
O=C(COC(=O)Cc1cn2ccsc2n1)Nc1nc2ccccc2s1 | 0.7 | 12 | 2 | 26 | 15 | 0.9
CCn1c(=O)n(CC(=O)Nc2cccc(OC)c2)c(=O)c2ccccc21 | 0.6 | 29 | -5 | 39 | 0 | 0.7
O=C(c1ccco1)N(CCCN1CCOCC1)c1nc(-c2ccc(Cl)cc2)cs1 | 0.1 | 87* | 6 | 92* | 15 | 0.1
c1ccc2c(-c3nc4ncccc4o3)cccc2c1 | 3.3* | -1 | 7 | -228 | 15 | 1
Cc1ccc(C(=O)Nc2cc(Cl)ccc2N2CCCCC2)s1 | 0.7 | 31 | 0 | 29 | 20 | 0.7
O=C(CSc1nc(-c2ccco2)cc(C(F)(F)F)n1)N1CCN(Cc2ccccc2)CC1 | 0.3 | 83* | -4 | 68* | 16 | 0.2
Cc1nn(Cc2ccc(Cl)c(Cl)c2)c(C)c1NC(=O)c1sc2ccccc2c1Cl | 0.1 | 70* | -7 | 87* | 16 | 0.3
Clc1ccc(Cc2nn3c(Cn4nnc5ccccc54)nnc3s2)cc1 | 0.3 | 48 | -3 | 73* | 30 | 0.5
CCCCOC(=O)c1ccc(NC(=O)c2cc(Cl)ccc2OC)cc1 | 2.5* | 23 | -10 | -148 | 21 | 0.8
CCOC(=O)c1c(NC(=O)c2nn(CC)cc2Br)c(C#N)nn1-c1ccccc1 | 0.5 | 64* | -3 | 50 | 23 | 0.4
C=CCn1c(-c2ccc(OC)cc2)nc2ccccc21 | 0.2 | 73* | -6 | 76* | 12 | 0.3
COC(=O)c1onc(-c2c(C)cc(C)cc2C)c1C(=O)OC | 0.9 | 19 | -1 | 6 | 4 | 0.8
CCOC(=O)CNC(=O)CSc1nnc(-c2ccccc2OC)n1CC | 1 | 2 | -2 | 4 | 2 | 1
CSc1nsc(SCC(=O)N2CCCc3ccccc32)n1 | 0.2 | 99* | 1 | 80* | 11 | 0
